According to PubChem BioAssay AID2284424 (EPA ToxCast):
Calls of active or inactive are those of the source. Rule for the calls: active = hit-call score of the fitted dose curve at least 0.9, where 1 is the maximum; inactive = score below 0.9.

test system: SRY-box transcription factor 2 (SOX2) Protein Expression, SOX2 (gene 6657); experiment: CCTE_Deisenroth_DEVTOX-GLR_Ecto_SOX2: CCTE's DevTox GLR-Ecto Assay Evaluation of SRY-box transcription factor 2 (SOX2) Protein Expression, Deisenroth Lab
Protocol: CCTE_Deisenroth_DEVTOX-GLR_Ecto assay is a cell-based, multiplex-readout assay that uses RUES2-GLR, a human pluripotent cell line, with measurements taken at 48 hours after chemical dosing in a 384-well microplateCCTE_Deisenroth_DEVTOX-GLR_Ecto_SOX2 is 1 of 4 assay components calculated from the CCTE_Deisenroth_DEVTOX-GLR_Ecto assay and it measures an the percentage of cells in an ectoderm state. Using a type of inducible fluorescent protein reporter, gain-of-signal activity can be used to understand changes in gene expression with fluorescent microscopy. The percentage of SOX2+ cells are determined by calculating the number of SOX2+ cells divided by the cell count. To generalize the intended target to other relatable targets, this assay component is annotated to the transcription factor intended target family, where the subfamily is SRY-related HMG-box.Data from the assay component CCTE_Deisenroth_DEVTOX-GLR_Ecto_SOX2 was analyzed as 1 assay endpoint. The endpoint is the percent change in SOX2+ cell population relative to the 0.2% DMSO control in the CCTE_Deisenroth_DEVTOX-GLR_Ecto assay. Furthermore, this assay endpoint can be referred to as a primary readout, because this assay has produced multiple assay endpoints where this one serves as a measure of ectoderm differentiation.
All assay protocols are aligned to the DevTox GLR-Endo assay workflow. Cells are seeded into 384-well microplates for 24 hours prior to initiating differentiation in defined media for a total duration of 48 hours. A total of two chemical exposures are administered in 24-hour intervals during the 48-hour differentiation period. At the assay termination point, cells are fixed and stained with a fluorescent dye demarcating the nucleus. High-content imaging is used to acquire brightfield and fluorescent channel images across 5 fields per well. Cell identification and mean biomarker fluorescence intensities are calculated with image analysis software to determine the total cell counts for viability assessment and the biomarker expression frequency for each lineage-dependent assay. A typical experimental design tests a 10-point concentration series (1 nM - 200 uM) for 28 compounds in single technical replicate. Assay plate controls include non-differentiated pluripotent cells (baseline control), lineage-specific differentiated cells (differentiation control), and DMSO solvent exposed differentiated cells (solvent control). Experiments typically comprise a minimum of four experimental replicates (n=4).

Row | Structure (SMILES) | outcome | AC50
1 | CC/C(=C(/CC)c1ccc(O)cc1)c1ccc(O)cc1 | inactive | 
2 | CCN(CC)CCNC(=O)c1c(C)[nH]c(/C=C2\C(=O)Nc3ccc(F)cc32)c1C | inactive | 
3 | CC1=C(/C=C/C(C)=C/C=C/C(C)=C\C(=O)O)C(C)(C)CCC1 |  | 5.86 µM (active)
4 | O=C1NC(=O)C(c2ccccc2)(c2ccccc2)N1 | inactive | 
5 | Nc1nc2ncc(CNc3ccc(C(=O)N[C@@H](CCC(=O)O)C(=O)O)cc3)nc2c(=O)[nH]1 | inactive | 
6 | CC1=C(/C=C/C(C)=C/C=C/C(C)=C/C(=O)O)C(C)(C)CCC1 |  | 0.471 µM (active)
7 | CC(C)(c1ccc(O)cc1)c1ccc(O)cc1 | inactive | 
8 | Nc1cccc2c1C(=O)N(C1CCC(=O)NC1=O)C2=O (stereo unspecified) | inactive | 
9 | O=c1[nH]cc(F)c(=O)[nH]1 |  | 9.11 µM (active)
10 | CN(Cc1cnc2nc(N)nc(N)c2n1)c1ccc(C(=O)N[C@@H](CCC(=O)O)C(=O)O)cc1 |  | 0.106 µM (active)
11 | CC1(C)S[C@@H]2[C@H](NC(=O)Cc3ccccc3)C(=O)N2[C@H]1C(=O)O | inactive | 
12 | CS(=O)(=O)OCCCCOS(C)(=O)=O |  | 21 µM (active)
13 | CC(=O)Nc1ccc(O)cc1 | inactive | 
14 | O=C1CCC(N2C(=O)c3ccccc3C2=O)C(=O)N1 (stereo unspecified) | inactive | 
15 | O=C1NS(=O)(=O)c2ccccc21 | inactive | 
16 | CCCC(CCC)C(=O)O | inactive | 
